Measurements reported in PubChem BioAssay (EPA / NIEHS).
Records with an inconclusive call do not appear. Active and inactive are the calls of the source. Rule for the calls: active = hit-call score of the fitted dose curve at least 0.9, where 1 is the maximum; inconclusive = response in the unintended direction; inactive = score below 0.9.

Assay: ATG_GAL4_TRANS: Attagene TRANS-FACTORIAL HepG2 Assay for GAL4 (Internal Marker) (AID 2282976)
Conditions: HepG2 Attagene TRANS GAL4 internal marker reporter
Protocol: ATG_TRANS is a cell-based, multiplexed-readout assay that uses HepG2, a human liver cell line, with measurements taken at 24 hours after chemical dosing in a 24-well plate.ATG_GAL4_TRANS is one of 30 assay component(s) measured or calculated from the ATG_TRANS assay. It is designed to make measurements of mRNA induction, a form of inducible reporter, as detected with fluorescence intensity signals by Reverse transcription polymerase chain reaction (RT-PCR) and Capillary electrophoresis technology.Data from the assay component ATG_GAL4_TRANS was analyzed into 1 assay endpoint. This assay endpoint, ATG_GAL4_TRANS, was analyzed in the positive analysis fitting direction relative to DMSO as the negative control and baseline of activity. Using a type of inducible reporter, measures of mRNA for gain-of-signal activity can be used to understand the background control at the transcription factor-level as they relate to the gene . Furthermore, this assay endpoint can be referred to as a secondary readout, because this assay has produced multiple assay endpoints where this one serves a background control function. To generalize the intended target to other relatable targets, this assay endpoint is annotated to the background measurement intended target family, where the subfamily is baseline control.
Human liver HepG2 cells are transiently transfected with multiple reporter transcription units (MRTUs) in 6-well plates using FuGene 6 reagent (Roche; 3 ml FuGene/1 mg DNA). The MRTU constructs are regulated by a cis-regulating element (promoter). […] A major difference between the CIS and TRANS system is that in CIS activities of endogenous TFs are measured, whereas the TRANS assay evaluates changes in activities of exogenous, chimeric NR-Gal4 proteins. […] At the end of 24 hour incubation, total RNA was isolated using TriZol reagent (Invitrogen). The isolated RNA is then reverse-transcribed using oligo(dT) primer and Mo-MLV reverse transcriptase (Invitrogen) with DNAse I (Ambion) treatment for 30 min. The one-tenth of the produced cDNA was amplified by PCR using Taq DNA polymerase (Invitrogen) and two reporter sequence-specific primers. The PCR products were fluorescently labeled by primer extension with 6-arboxyfluorescein (6-FAM) 5'-labeled reporter sequence-specific primer (2 min at 95 C, 20 s at 68 C and 10 min at 72 C) and these products were digested with 5U of HpaI (New England Biolabs) for 2h at 37 C. The fragments were purified using Qiaquick PCR columns (Qiagen), analyzed on an ABI 3130xL genetic analyzer (Applied Biosystems) with peak positions identified by using a set of X-rhodamine (ROX)-labeled MapMarker1000 molecular weight standards (BioVentures). The raw capillary electrophoresis data was processed using Attagraph software (Attagene).

outcome, inactive:
C[C@]12CC[C@@H]3c4ccc(O)cc4CC[C@H]3[C@@H]1C[C@@H](O)[C@@H]2O, O=C(O)c1cccc(C(=O)O)n1, O=C(OC(=O)C(F)(F)C(F)(F)F)C(F)(F)C(F)(F)F, COc1ccc(C#N)cc1, C=CC(=O)OCCC(F)(F)C(F)(F)C(F)(F)C(F)(F)C(F)(F)C(F)(F)F, CC(C)c1c(C(=O)Nc2ccccc2)c(-c2ccccc2)c(-c2ccc(F)cc2)n1CC[C@@H](O)C[C@@H](O)CC(=O)O, CCOC(OCC)C(=O)c1ccccc1, FC(F)(F)C1(F)C(F)(F)C(F)(F)C(F)(F)C(F)(C(F)(F)F)C1(F)F (stereo not given), CC(=O)CC(C)C, Brc1cc(Br)c(Oc2c(Br)cc(Br)c(Br)c2Br)cc1Br, O=C(O)CN(CCCN(CC(=O)O)CC(=O)O)CC(=O)O, Cc1ccc(S(=O)(=O)O)cc1, CC=O, Cc1ccccc1C(OCCN(C)C)c1ccccc1 (stereo not given), O=C(c1ccccc1)c1ccccc1, CCCCCCCCCCCCCCC, FC(OC(F)(F)C(F)(F)C(F)(F)F)C(F)(F)F (stereo not given), CC[N+](CC)(CC)Cc1ccccc1, CCCCCC(C)OC(=O)COc1ccc(Cl)c2cccnc12 (stereo not given), O=C1OC(=O)C(F)(F)C1(F)F, c1cc[nH]c1, C=CC(F)(F)C(F)(F)C(F)(F)C(F)(F)F, O=C(O)C(=O)O, COc1cc([N+](=O)[O-])ccc1N, CC1CCC(CO)CC1 (stereo not given), CCc1cccc(CC)c1N(COC)C(=O)CS(=O)(=O)O, O=C1OC2(c3ccccc31)c1cc(I)c(O)c(I)c1Oc1c2cc(I)c(O)c1I, CC(=O)Nc1ccc(S(N)(=O)=O)cc1, CCCCC(CC)C(=O)OCCOCCOCCOCCOC(=O)C(CC)CCCC (stereo not given), CCO[Si](C)(C)OCC, CCCCCCCCC1CCC(=O)O1 (stereo not given), FC(F)(F)C1(F)C(F)(F)C(F)(F)C(F)(F)C1(F)F, O=S(=O)(O)C(F)(F)C(F)(F)C(F)(F)C(F)(F)C(F)(F)C(F)(F)C(F)(F)C(F)(F)C(F)(F)C(F)(F)F, CC(C)CCOCCC(C)C, O=S(=O)(O)c1ccccc1, CC(C)(c1ccc(Oc2ccc(N)cc2)cc1)c1ccc(Oc2ccc(N)cc2)cc1, CCCC=O, CCCCCCCCCCCC(=O)O, O=P(O)(O)CCC(F)(F)C(F)(F)C(F)(F)C(F)(F)C(F)(F)C(F)(F)C(F)(F)C(F)(F)F, O=C1c2ccccc2C(=O)c2c(O)c(O)cc(O)c21
